High-throughput results (PubChem)
IL1B secr inh – qHTS for Inhibitors of Inflammasome Signaling: IL-1-beta AlphaLISA Primary Screen; THP-1 LPS/ATP IL-1B secretion, AlphaLISA, 16 h; active compounds read low; activity change, % at 57.5 µM; actives 4.7% (n = 360,000); AID 743279, 2014; in the data active = activity change below about -50%; inconclusive = mostly about -30% to -49%
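Secreted IL-1B measured by AlphaLISA bead assay after 16 h compound exposure of THP-1 cells; compounds (final up to 57.5 uM) added 1 h before LPS (250 ng/mL) and ATP (1.25 mM) stimulation; lower signal means less secretion.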
DT40 TDP1 no CPT – qHTS for Inhibitors of human tyrosyl-DNA phosphodiesterase 1 (TDP1): qHTS in cells in absence of CPT. Potency, µM (highest dose often 46.2 µM), inactives show at the highest dose activity change, negative = growth inhibition, actives largely listed as inhibitors. DT40 Tdp1-/- hTDP1 cells, no CPT, ATP luminescence, 48 h. actives 15% (n = 420,000). AID 686978, 2013; also: potency is read from the fitted curve at half-maximal effect; nearly all actives have a fitted effect of over 55% in size
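Seeded 400 DT40-hTDP1 cells/well (vehicle DMSO, no 20 nM CPT); pinned compounds; ≥48 hr at 37 °C; CellTiter-Glo luminescence as viability measure.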
HT1080NT lethal – qHTS for induction of synthetic lethality in tumor cells producing 2HG: qHTS for the HT-1080-NT fibrosarcoma cell line; HT-1080-NT fibrosarcoma viability, CellTiter-Glo ATP luminescence, 48 h; Potency, µM (top dose mostly 46.1 µM), for the others: top-dose activity, negative = less viability, usual class: cytotoxic; actives 1.6% (n = 360,000); AID 686970, 2013;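 also: NT is the 2HG producing partner of a matched IDH1 knockdown line; potency is read from the fitted curve at half-maximal effect; 0% = DMSO-treated cells and -100% = media-only wells without cells; nearly all actives have a fitted effect of over 55% in size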
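Luminescent CellTiter-Glo readout after 48 hours of compound exposure at 37 degrees C defined viability of HT-1080-NT cells. Activity was normalized to DMSO wells and cell-free media wells; concentration-response curves were fitted and assigned curve classes.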
DT40 TDP1 CPT – qHTS for Inhibitors of human tyrosyl-DNA phosphodiesterase 1 (TDP1): qHTS in cells in presence of CPT; chicken DT40 Tdp1-/-;hTDP1 cells + 20 nM CPT, ATP luminescence, 48 h; Potency, µM (highest dose often 46.2 µM), inactives show at the top dose activity change, negative = growth inhibition, usual class: inhibitors; actives 12% (n = 420,000); also: potency is read from the fitted curve at half-maximal effect; nearly all actives have a fitted effect of over 55% in size
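Chicken DT40 Tdp1-/- cells stably complemented with human TDP1 were seeded at 400 cells/well in medium containing 20 nM camptothecin, exposed to pin-transferred compounds, and grown at 37 °C for at least 48 hr. Viability was read as ATP luminescence.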
HT1080 IDH1KD tx – qHTS for induction of synthetic lethality in tumor cells producing 2HG: qHTS for the HT-1080-IDH1KD cell line. HT-1080 IDH1 knockdown viability, ATP luminescence, 48 h. Potency, µM (highest dose often 46.1 µM), for inactives: at the highest dose activity, negative = toxicity, hits mostly cytotoxic. actives 2% (n = 360,000). AID 686971, 2013;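 also: potency is read from the fitted curve at half-maximal effect; 0% = DMSO wells and -100% = cell-free medium wells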
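After a 2 h attachment period, IDH1KD HT-1080 cells took pin-transferred compound for 48 h at 37 °C; ATP-based luminescence after 10 min room-temperature reagent incubation reported viability.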
uPA generation – qHTS for Inhibitors of Cell Surface uPA Generation. cell surface uPA generation assay, qHTS. Potency, µM (top dose mostly 38.3 µM), for the others: at the highest dose activity change, negative = inhibition, hits mostly inhibitors. actives 0.31% (n = 330,000). AID 540303, 2011; active = well fitted inhibition curve with a large enough effect; inconclusive = small, poorly fitted or top-dose-only effect; inactive = no such curve, though single readings can be large or run the other way; tested in mouse RAW 264.7 cells; also: potency is read from the fitted curve at half-maximal effect; nearly all actives have a fitted effect of over 55% in size
Starred values were filed as active, the others as inactive; i = inactive; ? = inconclusive; nt = no result shown; [ ] = remark or other dose. This is a sample that favours compounds with a hit; in the whole collection about 19% have one here. Unless noted, calls follow the shape of the dose curve; as a rule, active = well fitted curve in the direction sought with a large enough effect; inconclusive = small, poorly fitted or top-dose-only effect, or another doubt; inactive = no such curve, though single readings can be large; an effect the other way counts as inactive or inconclusive. Unless noted, % is scaled to controls: 0 for no effect and ±100 for the full control effect.

SMILES	IL1B secr inh	DT40 TDP1 no CPT	HT1080NT lethal	DT40 TDP1 CPT	HT1080 IDH1KD tx	uPA generation
COc1ccc(/C=C2\SC(=O)N(CCNC(=O)C3CSC4(C)CCC(=O)N34)C2=O)cc1 (stereo not drawn)	-6	?	10%	-2%	10%	-2%
COc1ccccc1N1CCN(C(=O)C(=O)c2cccc([N+](=O)[O-])c2)CC1	29	?	11%	?	10%	nt
CCOC(=O)N1CCc2c(sc3c2c(=O)n(-c2ccc(Cl)cc2)c(=O)n3CC(=O)c2ccc(F)cc2)C1	nt	21µM*	nt	?	nt	nt
COCCCNCCOc1ccccc1-c1ccccc1	-30	?	-4%	13%	2%	-1%
CCc1nc2ccc(C(=O)NCCC(C)C)cn2c1N(CC)CCN(C)C	-4	-13%	?	-8%	6%	nt
CCc1ccc(S(=O)(=O)c2nnn3c2nc(N2CCC(C)CC2)c2cc(Cl)ccc23)cc1	nt	10µM*	nt	18µM*	nt	nt
CCOC(=O)c1c(NC(=O)Cn2cnc([N+](=O)[O-])n2)sc(C)c1C	2	?	-4%	-24%	0%	-2%
CN(C)CCC(=O)c1ccc2c(c1)OCO2	-24	3.7µM*	3%	3.7µM*	6%	-7%
NNC(=O)[C@H](Cc1ccccc1)NC(=O)NCCc1ccccc1	-1	24%	8%	-6%	13%	4%
NC(=O)c1ccccc1OCc1nnc(-c2ccccc2Br)o1	16	29µM*	0%	23µM*	-6%	2%
CCN(CC)c1ccc(NC(=O)c2ccccc2)cc1S(=O)(=O)Nc1ccccc1OC	-26	16µM*	-2%	?	-20%	5%
Nc1nc(Nc2ccccc2Cl)cc(=O)[nH]1	-5	?	-2%	17%	13%	4%
Cc1ccc(S(=O)(=O)N=S(CCO)CCO)cc1	7	-5%	17%	-2%	16%	3%
C/C(=N\NC(=O)C(c1ccccc1)c1ccccc1)c1ccc(O)cc1	-2	?	-4%	?	-4%	-19%
Cc1nc2ccc(NS(=O)(=O)c3ccc(Br)cc3)cc2s1	10	5.2µM*	-6%	13µM*	-3%	-17%
Cc1ccc(-n2c(N)c(C(=O)Nc3ccccc3F)sc2=S)cc1C	-54*	-14%	-8%	?	-15%	2%
C[C@H](NC(=O)c1ccco1)C(=O)N1CCN(c2ccc(C(F)(F)F)cn2)CC1	4	?	7%	-17%	0%	9%
COc1ccc(-n2c(COc3ccccc3)n[nH]c2=S)cc1	23	-2%	2%	1%	2%	-11%
COc1c(C)c2c(c(O)c1C/C=C(\C)CCC(=O)OCCN1CCOCC1)C(=O)OC2	nt	0.17µM*	nt	0.13µM*	nt	nt
COC(=O)N1CCC2(CCN(Cc3ccccc3)CC2)CC1	nt	-7%	nt	0%	nt	nt
COc1cc(C2CC(=O)c3cnc(NC(=O)c4ccco4)nc3C2)cc(OC)c1OC (stereo not drawn)	-17	-1%	1%	4%	21%	3%
COCCCNC(=O)/C(C#N)=C1\N=C(NC(=O)c2cccs2)c2ccccc21	24	?	0%	?	6%	-4%
CCCCCCCCCCCCCCCC(=O)OC(CC(=O)O)C[N+](C)(C)C (stereo not drawn)	0	?	9.2µM*	5.8µM*	?	?
CCOc1ccc(S(=O)(=O)NCCc2csc3nc(-c4ccc(F)cc4)nn23)cc1	nt	6.5µM*	nt	12µM*	nt	nt
COC(=O)c1ccccc1NC(=O)CCC(=O)N1CC(C)Oc2ccc(C)cc21 (stereo not drawn)	9	?	10%	15µM*	1%	7%
SMILES	IL1B secr inh	DT40 TDP1 no CPT	HT1080NT lethal	DT40 TDP1 CPT	HT1080 IDH1KD tx	uPA generation
c1csc(-c2nc(NCC3CCCO3)c3ccccc3n2)c1 (stereo not drawn)	-90*	?	-13%	?	-11%	-3%
CCCC(=O)OC[C@@H](OC(=O)CCC)[C@@H](OC(=O)CCC)[C@H](Cn1c2nc(=O)[nH]c(=O)c-2nc2cc(C)c(C)cc21)OC(=O)CCC	nt	6µM*	nt	6.7µM*	nt	nt
O=C1NCCCC1C(=O)N/N=C/c1cccc(Cl)c1 (stereo not drawn)	3	-11%	25%	31%	12%	0%
C/C(=N/OC(=O)c1ccc(C)cc1)c1ccc(N2C(=O)C3CCCCC3C2=O)cc1 (stereo not drawn)	30	16µM*	6%	?	2%	-2%
Cc1ccc(CNC(=O)Cn2cnc3c(NC(=O)OCc4ccccc4)ncnc32)o1	-5	-12%	0%	-10%	-1%	-2%
Cc1cc(C(=O)N2CCN(c3cc(Cl)ccc3C)CC2)c2c(C)nn(-c3ccccc3)c2n1	nt	?	nt	21µM*	nt	nt
O=C(CSc1ncnc2c1oc1ccccc12)N1CCN(c2ccccc2)CC1	46	29µM*	5%	?	2%	0%
CCc1ccccc1NC(=O)c1cn(C)c(=O)c2ccccc12	nt	-9%	nt	-19%	nt	nt
Cc1cc(C)cc(N=Cc2[nH]c3ccc(Br)c(Cl)c3c2O)c1	15	?	?	16µM*	?	5%
O=C(NCc1ccco1)c1cc2nc(-c3ccc4c(c3)OCO4)cc(C(F)(F)F)n2n1	-15	18µM*	2%	?	-2%	-2%
NC(=O)c1ccc(NC(=O)COC(=O)c2ccc(Br)c(S(=O)(=O)N3CCOCC3)c2)cc1	-60*	-1%	-6%	-9%	1%	4%
Cc1c(C(=O)OC2CCCCCC2)[nH]c2c1C(=O)CC(c1ccc(N(C)C)cc1)C2 (stereo not drawn)	nt	?	nt	-4%	nt	nt
Cn1c(=O)c2sc3c(c2n(CC(=O)Nc2ccccc2)c1=O)COC(C)(C)C3	39	7%	8%	1%	16%	-3%
Cc1ccc(S(=O)(=O)NCc2ccccc2)cc1C(=O)NCC(=O)Nc1c(C)cccc1C	0	21µM*	-4%	?	-22%	nt
CC(=O)c1c(C)[nH]c(C(=O)Nc2cc(C)cc(C)c2)c1C	-16	?	?	-5%	8%	3%
CCOC(=O)c1ccc(N2CCN(c3cc(Cl)ccc3C)CC2)c(NC(=O)Nc2cccc(OC)c2)c1	nt	9.2µM*	nt	16µM*	nt	nt
COC(=O)/C(C#N)=C/c1ccc(-c2ccc(S(N)(=O)=O)cc2)o1	-74*	-26%	1%	-1%	-1%	-2%
NS(=O)(=O)c1ccc(CCNCc2cc(Cl)ccc2OCc2ccccc2)cc1	-100*	?	?	?	?	-7%
COc1ccc(OC)c(NC(=O)CCc2c[nH]c3ccccc23)c1	14	-12%	-22%	11%	?	11%
